Laboratory results taken from PubChem BioAssay.

System: XIP peptide (Xip251-270)
Experiment: small-molecule binders of XIP peptide, primary screen, biochemical, small-molecule microarray, fluorescence 635/667 nm, 0.5 µg/mL protein (AID 1183)
Conditions: small-molecule microarray binding, fluorescence 635 nm; higher = more signal

Compound | composite z-score
COC(=O)[C@H]1[C@@H](O)[C@@]2(O)c3ccccc3O[C@@]2(c2ccccc2)[C@@H]1c1ccccc1 | -0.028
COC(=O)[C@H](C)NC(=O)CCC1CC(OC(=O)NCc2ccc3c(c2)OCO3)CC2(CCCC(COC(=O)NCC3CCCCC3)O2)O1 (some centres undefined) | 0.555
CCOC(=O)[C@H](Cc1ccccc1)NC(=O)CCC1CC(OC(=O)NCc2cccc3ccccc23)CC2(CCCC(COC(=O)NCc3ccccc3)O2)O1 (some centres undefined) | 0.355
O=C1CCCC=C1C(O)CCCCBr (centres undefined) | -0.165
COc1cccc([C@H]2Oc3ccc(OC)cc3C(=NOC[C@@H](O)COCc3ccco3)[C@@H]2O)c1 | -1.5
CO[C@@H]1COC(=O)[C@@H](C)NC(=O)CC=C[C@@H](C)[C@H](NS(=O)(=O)c2ccc(C)cc2)COC(=O)[C@H](C)NC(=O)CC=C[C@H]1C | 0.113
CO[C@@H]1COC(=O)CC=C[C@@H](C)[C@@H]2C=C[C@H](O)[C@@H](COC(=O)CC=C[C@H]1C)O2 | 0.853
CCOC(=O)[C@H](CC(C)C)NC(=O)CCC1CC(OC(=O)NCc2ccc3c(c2)OCO3)CC2(CCCC(COC(=O)NCCCN3CCCC3=O)O2)O1 (some centres undefined) | 0.6

System: not listed separately
Experiment: Plasmodium falciparum growth inhibition, primary screen, strain 3D7, DAPI fluorescence, 100 nL (AID 1184);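 note: parasites grown inside human red blood cells in medium with human serum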
Conditions: P. falciparum 3D7 growth, 3 d, higher = more signal

Compound | z-score
CC[C@@H](c1ccccc1)n1c(=O)n2n(c1=O)[C@H]1[C@H](O)[C@@H]3O[C@@H]3C(=O)[C@H]1CC2 | -1.22
CCOC(=O)[C@H](Cc1ccccc1)NC(=O)CCC1CC(OC(=O)NCc2cccc3ccccc23)CC2(CCCC(COC(=O)NCc3cccc(C(F)(F)F)c3)O2)O1 (some centres undefined) | -1.39
C[C@H]1Cc2c(COc3ccccc3)nc3c(c2CO1)CN(CCOc1ccccc1)CC3 | 0.668
CCOC(=O)NN=C1C[C@@H](O)[C@@H](O)[C@@H]2[C@@H]3C(=O)N(c4cccc(Oc5ccccc5)c4)C(=O)[C@@H]3CC[C@@H]12 | -0.512
COc1cc(O)c(C(=O)C=Cc2ccc3c(c2)OCO3)c(OC)c1 | -0.973
C=CC[C@@H]1C=C[C@H](ON=C2[C@H]3CCn4c(=O)n(-c5ccccc5)c(=O)n4[C@H]3[C@H](O)[C@@H]3O[C@H]23)[C@@H](CO)O1 | -0.605
C[C@@H](c1ccccc1)N1C(=O)[C@H]2[C@H]3[C@H](O)[C@H](O)CC(=NO[C@@H]4O[C@H](CO)[C@@H](O)[C@H](O)[C@H]4O)[C@@H]3CC[C@H]2C1=O | -2.33
CC(CCN1CCCc2nc(C)c(C)cc21)=NO[C@@H](C)c1cc(-c2c(C)cc(C)cc2C)no1 | -1.36
CC(=O)OC[C@H]1O[C@H](CCON=C2[C@H]3CCn4c(=O)n(-c5ccccc5)c(=O)n4[C@H]3[C@H](O)[C@@H]3O[C@H]23)C=C[C@@H]1OC(C)=O | -0.374
CCN1C(=O)[C@H]2[C@H]3[C@H](O)[C@H](O)CC(=NO[C@@H](C)c4cn([C@H](CO)Cc5ccccc5)nn4)[C@@H]3CC[C@H]2C1=O | 0.032
CO[C@H]1COC(=O)[C@@H](C)COC(=O)[C@@H](OCc2ccccc2)C=C[C@@H]1C | -0.66
COc1ccc(C#C[C@@H]2C=C[C@H](OC(C)=O)[C@@H](COC(C)=O)O2)cc1 | 0.714
CC(C)=CCCC(C)=CCON=C1C[C@@H](O)[C@@H](O)[C@@H]2[C@@H]3C(=O)N(Cc4ccccc4)C(=O)[C@@H]3CC[C@@H]12 | 0.83
O=C1[C@H]2[C@H]3[C@H](O)[C@H](O)CC(=NOCc4ccccc4)[C@@H]3CC[C@H]2C(=O)N1Cc1ccc2c(c1)OCO2 | -0.364
CO[C@@H]1C=CCC(=O)N2CCC[C@H]2C(=O)OC[C@@H](C)C(=O)OC[C@H]1C | 0.432
CC(C)=CCCC(C)=CCON=C1C[C@@H](O)[C@@H](O)[C@@H]2[C@@H]3C(=O)N(C(C)(C)C)C(=O)[C@@H]3CC[C@H]12 | 1.46
COC(=O)[C@H](C)NC(=O)CCC1CC(OC(=O)NCCc2ccc(F)cc2)CC2(CCCC(COC(=O)NCc3cccc(C(F)(F)F)c3)O2)O1 (some centres undefined) | -0.506
CCC1=NOC(CCC2CC(OC(=O)NCc3cccc4c3OCO4)CC3(CCCC(COC(=O)NCCc4ccccc4OC)O3)O2)C1 (centres undefined) | -0.95

Compound | z-score
CC(C)=CCCC(C)=CCON=C1C[C@@H](O)[C@@H](O)[C@@H]2[C@@H]3C(=O)N(C4CCCCC4)C(=O)[C@@H]3CC[C@@H]12 | 0.242
COc1ccc(COC(=O)NN=C2C[C@@H](O)[C@@H](O)[C@@H]3[C@@H]4C(=O)N(C5CCCCC5)C(=O)[C@@H]4CC[C@H]23)cc1 | -0.336
CC(CCN1CCCCc2nc(C)c(C)cc21)=NOC[C@@H](O)COCc1ccco1 | -0.246
CCN1C(=O)[C@H]2[C@H]3[C@H](O)[C@H](O)CC(=NOC[C@H]4O[C@H](c5ccccc5)C=C[C@@H]4Oc4ccc(OC)cc4)[C@@H]3CC[C@H]2C1=O | 0.188
O=C(NN=C1C[C@@H](O)[C@@H](O)[C@@H]2[C@@H]3C(=O)N(C4CCCCC4)C(=O)[C@@H]3CC[C@H]12)OCc1ccccc1 | -0.0276
CCOC(=O)NN=C1C[C@@H](O)[C@@H](O)[C@@H]2[C@@H]3C(=O)N(Cc4ccccc4)C(=O)[C@@H]3CC[C@H]12 | -0.179
CC(C)(C)N1C(=O)[C@H]2[C@H]3[C@H](O)[C@H](O)CC(=O)[C@H]3CC[C@H]2C1=O | -1.08
C[C@@H]1CC[C@H]2C(=O)O[C@@H](Cc3ccccc3)CN2[C@H]1c1ccc(Br)cc1 | 0.209
CCOC(=O)NN=C1C[C@@H](O)[C@@H](O)[C@@H]2[C@@H]3C(=O)N(Cc4ccc5c(c4)OCO5)C(=O)[C@@H]3CC[C@H]12 | -0.948
CCN1C(=O)[C@H]2[C@H]3[C@H](O)[C@H](O)CC(=NNC(=O)OCc4ccc(OC)cc4)[C@@H]3CC[C@H]2C1=O | -0.18
COC(=O)[C@H]1[C@@H](O)[C@@]2(O)c3ccccc3O[C@@]2(c2ccccc2)[C@@H]1c1ccccc1 | -1.87
COC(=O)[C@H](C)NC(=O)CCC1CC(OC(=O)NCc2ccc3c(c2)OCO3)CC2(CCCC(COC(=O)NCC3CCCCC3)O2)O1 (some centres undefined) | -1.87
CCOC(=O)[C@H](Cc1ccccc1)NC(=O)CCC1CC(OC(=O)NCc2cccc3ccccc23)CC2(CCCC(COC(=O)NCc3ccccc3)O2)O1 (some centres undefined) | -1.41
O=C1CCCC=C1C(O)CCCCBr (centres undefined) | -1.76
COc1cccc([C@H]2Oc3ccc(OC)cc3C(=NOC[C@@H](O)COCc3ccco3)[C@@H]2O)c1 | 0.563
CO[C@@H]1COC(=O)[C@@H](C)NC(=O)CC=C[C@@H](C)[C@H](NS(=O)(=O)c2ccc(C)cc2)COC(=O)[C@H](C)NC(=O)CC=C[C@H]1C | 0.327
CO[C@@H]1COC(=O)CC=C[C@@H](C)[C@@H]2C=C[C@H](O)[C@@H](COC(=O)CC=C[C@H]1C)O2 | 0.338
CCOC(=O)[C@H](CC(C)C)NC(=O)CCC1CC(OC(=O)NCc2ccc3c(c2)OCO3)CC2(CCCC(COC(=O)NCCCN3CCCC3=O)O2)O1 (some centres undefined) | -1.61
